BAZ2B inh – qHTS Assay for Inhibitors of BAZ2B; Bromodomain adjacent to zinc finger domain protein 2B (Homo sapiens), Q9UIF8; AlphaScreen BAZ2B-H3K14Ac peptide displacement; Potency, µM (doses to about 114 µM), for inactives: top-dose activity change, negative = inhibition, most hits filed as inhibitors; actives 4.4% (n = 360,000); further: potency means the concentration at half of the fitted maximal effect; on the % scale 0 is the no-effect control and ±100 the full control effect; nearly all actives have a fitted effect of over 60% in size
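AlphaScreen displacement of biotin-H3(5-23)K14Ac peptide (50 nM final) from BAZ2B (50 nM final) in PBS pH 7.4, 0.01% Tween-20; complex preformed 30 min RT, then compounds (top 110 uM) 30 min RT, beads 20 min dark.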
PI5P4K alpha inh – qHTS for Inhibitors of phosphatidylinositol 5-phosphate 4-kinase (PI5P4K); PI5P4Kalpha enzyme, ADP-Glo luminescence, 60 min; stronger effect = lower value; max response, %; actives 1.2% (n = 330,000); active means max response of -50% or lower; inconclusive means between -30% and -50%; inactive means -30% or higher; further: value at the top dose of about 77 µM; on the % scale 0 is the no-effect control and ±100 the full control effect
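Quantitative HTS of the MLSMR library against PI5P4Kalpha with substrate. ATP added last at 5 microM final; room temperature, 60 minutes. Remaining ATP depleted, ADP converted and read as luminescence.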
KAT2A inh – qHTS Assay for Inhibitors of GCN5L2; Histone acetyltransferase KAT2A (Homo sapiens), Q92830; GCN5L2 HAT assay, ThioGlo1 CoA-SH fluorescence; Potency, µM (highest dose often 58.9 µM), for the others: at the top dose activity change, negative = inhibition, actives largely listed as inhibitors; actives 0.21% (n = 390,000); further: potency means the concentration at half of the fitted maximal effect; on the % scale 0 is the no-effect control and ±100 the full control effect
Target sequence (Q92830 whole entry, looked up): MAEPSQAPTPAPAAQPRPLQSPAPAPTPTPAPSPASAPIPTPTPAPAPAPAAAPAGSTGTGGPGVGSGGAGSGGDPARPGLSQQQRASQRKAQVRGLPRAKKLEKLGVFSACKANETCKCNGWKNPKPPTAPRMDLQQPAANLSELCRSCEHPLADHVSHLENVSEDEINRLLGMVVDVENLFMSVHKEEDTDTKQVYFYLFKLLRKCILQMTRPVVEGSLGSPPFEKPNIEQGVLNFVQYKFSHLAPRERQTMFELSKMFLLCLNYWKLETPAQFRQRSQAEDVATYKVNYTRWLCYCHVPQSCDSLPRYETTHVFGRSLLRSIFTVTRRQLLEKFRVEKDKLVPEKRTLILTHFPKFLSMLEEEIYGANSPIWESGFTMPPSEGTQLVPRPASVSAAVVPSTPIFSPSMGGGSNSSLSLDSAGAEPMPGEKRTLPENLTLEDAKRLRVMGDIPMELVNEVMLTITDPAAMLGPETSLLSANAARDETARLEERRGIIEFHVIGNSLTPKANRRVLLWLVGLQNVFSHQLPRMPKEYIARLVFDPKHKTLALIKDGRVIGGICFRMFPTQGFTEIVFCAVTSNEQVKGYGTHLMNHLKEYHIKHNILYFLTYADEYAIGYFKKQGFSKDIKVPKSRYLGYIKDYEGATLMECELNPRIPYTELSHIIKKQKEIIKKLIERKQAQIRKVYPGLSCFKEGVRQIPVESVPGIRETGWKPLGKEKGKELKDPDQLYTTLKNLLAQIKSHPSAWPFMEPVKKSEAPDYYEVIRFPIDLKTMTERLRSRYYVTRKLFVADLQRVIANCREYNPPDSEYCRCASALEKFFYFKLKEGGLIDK
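Titration-based screen in which CoA formation is detected via maleimide probe ThioGlo1 (50uM) turning fluorescent on thiol reaction; substrates H3(1-25) 75uM and acetyl-CoA 70uM, GCN5L2 20nM, 20 min incubation at room temperature.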
PLK1 PBD block – qHTS for Inhibitors of PLK1-PDB (polo-like kinase 1 - polo-box domain): Primary Screen. Serine/threonine-protein kinase PLK1 (Homo sapiens), P53350. Plk1 PBD binding of FITC phosphopeptide, fluorescence polarization. Potency, µM, inactives show max response, negative = inhibition, hits mostly inhibitors. actives 2.8% (n = 360,000). AID 720504, 2013; further: potency means the concentration at half of the fitted maximal effect; series mostly up to about 57 µM; on the % scale 0 is the no-effect control and ±100 the full control effect; nearly all actives have a fitted effect of over 65% in size
HP1b binding inh – HTS for Inhibitors of HP1-beta Chromodomain Interactions with Methylated Histone Tails; Chromobox protein homolog 1 (Homo sapiens), P83916; AlphaScreen HP1-beta / biotin-H3K9me3 peptide binding; Potency, µM (titrated, usually from 114 µM), for the others: top-dose activity change, negative = inhibition, actives largely listed as inhibitors; actives 0.56% (n = 390,000); AID 540317, 2011; further: potency means the concentration at half of the fitted maximal effect; nearly all actives have a fitted effect of over 70% in size
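AlphaScreen: HP1-beta (50 nM) preformed 30 min with biotin-H3(1-18)K9me3 peptide (50 nM) in PBS pH 7.4, 0.01% Tween-20. Compound added for 30 min at RT, then streptavidin donor/nickel chelate acceptor beads (10 ug/mL) for 30 min.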
JMJD2A Tudor inh – qHTS Assay for Inhibitors of JMJD2A-Tudor Domain; Potency, µM (titrated, usually from 114 µM), for inactives: top-dose activity change, negative = inhibition, usual class: inhibitors; Lysine-specific demethylase 4A (Homo sapiens), O75164; AlphaScreen JMJD2A-Tudor / H3K4me3 peptide binding; AID 504339, 2011; actives 4.4% (n = 390,000); further: potency means the concentration at half of the fitted maximal effect; on the % scale 0 is the no-effect control and ±100 the full control effect; nearly all actives have a fitted effect of over 50% in size
ADP-Glo interf – qHTS for Inhibitors of PI5P4K: ADP-Glo counter assay | shares compounds with PI5P4K alpha inh | 1,100 tested, under 10 active | AID 743285, 2014 | ADP-Glo detection counter-screen, luciferase luminescence, no enzyme | Potency, µM (doses to about 76.9 µM), for inactives: at the top dose activity change, negative = inhibition, actives largely listed as inhibitors
Active calls of the source: *; ? = inconclusive; / = no result given; [ ] = dose if it differs, or a comment. A selection: hits, their analogues and other compounds. The true share with any hit is near 7%. Unless noted, the call rests on the fitted dose curve; in most records, active means well fitted curve in the direction sought with a large enough effect; inconclusive means small, poorly fitted or top-dose-only effect, or another doubt; inactive means no such curve, though single readings can be large; an effect the other way counts as inactive or inconclusive.

SMILES | BAZ2B inh | PI5P4K alpha inh | KAT2A inh | PLK1 PBD block | HP1b binding inh | JMJD2A Tudor inh | ADP-Glo interf
COc1ccc(OC)c(NC(=O)CN(Cc2ccc(F)cc2)C2CCCCC2)c1 | -20% | -58* | -5% | 3% | 16% | -24% | -3%
CC(=O)N1C(C(=O)O)Cc2c([nH]c3ccccc23)C1(C)C (centres undefined) | -5% | 3 | 2% | -5% | 27% | -1% | /
CC(=O)c1ccc(NC(=O)CC2Nc3cccc4cccc(c34)NC2=O)cc1 (centres undefined) | ? | -54* | -6% | -7% | -9% | ? | -5%
COc1ccc(OC)c(NC(=O)CCn2cccn2)c1 | -16% | / | 29% | / | 31% | -6% | /
O=C(O)Cc1nc(-c2cccnc2)sc1-c1ccc(Br)cc1 | -15% | -61* | ? | ? | -10% | -20% | -7%
O=C(Cn1cc(COc2ccc(Br)cc2[N+](=O)[O-])nn1)c1ccc(O)cc1 | / | -57* | / | 27µM* | 20% | 50µM* | -8%
O=C(O)c1cc2c(N3CCC(Cc4ccccc4)CC3)ncnc2s1 | ? | / | -23% | -16% | 20% | -20% | 3%
CC(C)(CN1CCc2ccccc2C1)NS(=O)(=O)c1ccc(Cl)cc1 | 0% | 11 | -7% | -4% | 44% | 14% | /
O=C(NC1CCCCC1)C(c1ccnc2ccccc12)n1c(=O)c(-c2ccco2)nc2ccccc21 (centres undefined) | / | -78* | / | -14% | / | / | -5%
CCCCC1=CC2=CC(=O)C(C)(OC(=O)C3CCCC3)C(=O)C2=CO1 (centres undefined) | 50µM* | -73* | -4% | ? | ? | 79µM* | -9%
COc1ccc(S(=O)(=O)NCC(c2ccco2)S(=O)(=O)c2cccs2)cc1F (centres undefined) | -15% | / | 3% | / | 9% | -22% | /
O=C(CN1C(=O)c2ccc(Br)cc2C1=O)NCC1CCCO1 (centres undefined) | -4% | -1 | -1% | -15% | 17% | -10% | /
N#Cc1c(SCC(=O)Nc2nccs2)sc2c(O)cc(=O)[nH]c12 | 16µM* | -94* | ? | ? | -5% | -35% | 7%
COc1ccc(OC)c(-c2nc3ccccc3nc2-c2ccccc2)c1 | 28% | 0 | -8% | 2% | 125% | 26% | /
C[C@H]1CN([C@@H](C)CO)C(=O)CCCn2nncc2CO[C@@H]1CN(C)Cc1ccncc1 | / | -1 | / | ? | / | / | /
c1ccc(-c2cc3nc(NCC4CC4)nc(NCC4CCCCC4)c3s2)cc1 | / | / | / | -4% | / | / | 5%
Cc1ccc(CNc2nc(-c3ccco3)nn2S(C)(=O)=O)cc1 | -18% | / | -11% | / | 9% | -4% | /
N#Cc1c(SCC(=O)Nc2nc3ccccc3s2)sc2c(O)cc(=O)[nH]c12 | 45µM* | -78* | ? | 24µM* | ? | 8.9µM* | -3%
CN(C)S(=O)(=O)c1ccc(C(=O)NNC(=O)C23CC4CC(CC(C4)C2)C3)cc1 | / | -2 | -4% | 4% | 22% | -2% | /
CCN(CC(=O)N1CCC(C(N)=O)CC1)S(=O)(=O)c1cc(Cl)ccc1Cl | / | -52* | / | ? | 0%[57 µM] | -18% | 4%
O=C(Nc1cccc(S(=O)(=O)N2CCOCC2)c1)c1c2c(nc3ccccc13)CCC2 | ? | -64* | -21% | -4% | -3% | -28% | -2%
COCCNc1nc(NCC2CCCCC2)c2sc(-c3ccccc3)cc2n1 | / | / | / | -6% | / | / | -2%
O=C(NCc1ccccc1)C(c1ccccc1)n1c(=O)c(-c2ccco2)nc2ccccc21 (centres undefined) | / | -64* | / | ? | / | / | -4%
Cc1ccc(NC(=O)C2(C)CCN2C(=O)C2CCCCC2)cc1C (centres undefined) | / | 5 | / | -10% | / | / | /
CCC(C)C(=O)Nc1nnc(SCC(=O)N2C(C)CCCC2C)s1 (centres undefined) | 6% | -3 | 1% | -10% | 14% | -10% | /
SMILES | BAZ2B inh | PI5P4K alpha inh | KAT2A inh | PLK1 PBD block | HP1b binding inh | JMJD2A Tudor inh | ADP-Glo interf
Cn1c(=O)c(=O)n(C)c2cc(N3CCOCC3)c(NS(=O)(=O)c3ccc(F)c(Cl)c3)cc21 | -4% | 1 | -2% | -14% | 57% | -13% | /
Fc1cccc(Cc2c(C3CCCCC3)nc3c4ccccc4ccn23)c1 | / | -6 | / | -9% | / | / | /
O=C(Nc1nnc(COc2ccc(Cl)cc2)s1)c1cccs1 | 5% | -57* | 5% | 2.7µM* | ? | -23%[11.4 µM] | 0%
N#Cc1c(SCC(=O)Nc2nc3ccc(Br)cc3s2)sc2c(O)cc(=O)[nH]c12 | 20µM* | -102* | ? | ? | 22µM* | 25µM* | 6%
O=C(NCc1ccco1)c1c2c(nc3ccccc13)CCC2 | 50µM* | -71* | -10% | 3µM* | ? | ? | 0%
Fc1cccc(NC(=S)NC2CCCCCCC2)c1 | 7% | 13 | -9% | -21% | 60% | 20% | /
O=C(CSc1nc(O)cc(=O)n1-c1ccccc1)Nc1nc2ccccc2s1 | ? | -66* | -11% | -25% | 17% | -33% | 2%
CCOC(=O)C1(C#N)C(=O)CSC1=Nc1ccccc1Cl (centres undefined) | / | -15 | / | -9% | / | / | /
Cc1ccc(C)c(N2CCN(c3nc4ccccc4c4nc(-c5cccnc5)nn34)CC2)c1 | -1% | / | 1% | / | 38% | -11% | /
Cn1nnnc1SCc1nc2scc(-c3ccc(Cl)cc3)c2c(=O)[nH]1 | -19% | -68* | -8% | -9% | 38% | -10%[11.4 µM] | -1%
COc1cccc(NS(=O)(=O)c2ccc3c(c2)C2C=CCC2C(c2ccc(C(=O)O)cc2)N3)c1 (centres undefined) | 45µM* | -66* | ? | ? | ? | 45µM* | -8%
O=C(Cn1ncc2c3ccccc3n(Cc3ccc(Cl)cc3)c2c1=O)N1CCCCCC1 | -13% | / | -12% | / | 29% | -31% | /

Source: PubChem
